Assay results from article PMC5540273 (PLoS ONE, 2017).
Where “and” joins values, the source holds several entries; their conditions need not be identical. Equal values may be shown once. Read-outs that look alike come from different tables or passages of the source.

Columns and labels:
MYO3B = details: concentration: 1 μM, replicates: in singlicate, n = 1
NDR1 = tested on: T1, NDR1; details: concentration: 1 μM, replicates: in singlicate, n = 1
T1 construct: gene STK38

NDR2 = details: concentration: 1 μM, replicates: in singlicate, n = 1
NEK10 = details: concentration: 1 μM, replicates: in singlicate, n = 1
NEK11 = details: concentration: 1 μM, replicates: in singlicate, n = 1
NEK1 = details: concentration: 1 μM, replicates: in singlicate, n = 1
NEK2 = details: concentration: 1 μM, replicates: in singlicate, n = 1
NEK3 = details: concentration: 1 μM, replicates: in singlicate, n = 1
NEK4 = details: concentration: 1 μM, replicates: in singlicate, n = 1
NEK5 = details: concentration: 1 μM, replicates: in singlicate, n = 1
NEK6 = details: concentration: 1 μM, replicates: in singlicate, n = 1
NEK7 = details: concentration: 1 μM, replicates: in singlicate; n = 1
NEK9 = details: concentration: 1 μM, replicates: in singlicate, n = 1
NIK = tested on: T2, NIK; details: concentration: 1 μM, replicates: in singlicate, n = 1
T2 construct: gene MAP3K14

NIM1 = tested on: T3, NIM1; details: concentration: 1 μM, replicates: in singlicate, n = 1
T3 construct: gene MGC42105

NLK = details: concentration: 1 μM, replicates: in singlicate, n = 1
OSR1 = tested on: T4, OSR1; details: concentration: 1 μM, replicates: in singlicate, n = 1
T4 construct: gene OXSR1

PAK1 = details: concentration: 1 μM, replicates: in singlicate, n = 1
PAK2 = details: concentration: 1 μM, replicates: in singlicate, n = 1
PAK3 = details: concentration: 1 μM, replicates: in singlicate, n = 1
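Note: KINOMEscan kinase panel screen.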

SMILES: CC(C)(CN)c1nc(-c2ccc(Cl)c(O)c2)c(-c2ccncc2)[nH]1.O=C(O)C(F)(F)F [SB-477794]
- %Inh (MYO3B; 1 µM): 0% and 47%
- %Inh (NDR1; 1 µM): 40% and 49%
- %Inh (NDR2; 1 µM): 63% and 52%
- %Inh (NEK10; 1 µM): 19% and 24%
- %Inh (NEK11): 0%
- %Inh (NEK1; 1 µM): 0% and 100%
- %Inh (NEK2; 1 µM): 12% and 0%
- %Inh (NEK3; 1 µM): 26% and 0%
- %Inh (NEK4; 1 µM): 21% and 10%
- %Inh (NEK5; 1 µM): 13% and 3%
- %Inh (NEK6; 1 µM): 0% and 2%
- %Inh (NEK7): 0%
- %Inh (NEK9; 1 µM): 0% and 11%
- %Inh (NIK; 1 µM): 0% and 3%
- %Inh (NIM1; 1 µM): 4% and 0%
- %Inh (NLK; 1 µM): 98.1% and 98.4%
- %Inh (OSR1; 1 µM): 4% and 0%
- %Inh (PAK1; 1 µM): 23% and 11%
- %Inh (PAK2; 1 µM): 1% and 0%
- %Inh (PAK3; 1 µM): 35% and 39%

SMILES: COC(=O)Nc1nc2cc(Oc3ccc(NC(=O)Nc4cc(F)ccc4F)cc3)ccc2[nH]1.Cl [GW701424]
- %Inh (MYO3B): 0%
- %Inh (NDR1): 26%
- %Inh (NDR2): 0%
- %Inh (NEK10): 8%
- %Inh (NEK11): 7%
- %Inh (NEK1): 0%
- %Inh (NEK2): 0%
- %Inh (NEK3): 0%
- %Inh (NEK4): 0%
- %Inh (NEK5): 3%
- %Inh (NEK6): 0%
- %Inh (NEK7): 0%
- %Inh (NEK9): 0%
- %Inh (NIK): 44%
- %Inh (NIM1): 30%
- %Inh (NLK): 10%
- %Inh (OSR1): 14%
- %Inh (PAK1): 0%
- %Inh (PAK2): 0%
- %Inh (PAK3): 0%

SMILES: O=C(c1ccc(-c2cc(-c3c[nH]nc3-c3ccccn3)ccn2)cc1)N1CCOCC1 [GW812171]
- %Inh (MYO3B): 0%
- %Inh (NDR1): 44%
- %Inh (NDR2): 0%
- %Inh (NEK10): 18%
- %Inh (NEK11): 0%
- %Inh (NEK1): 0%
- %Inh (NEK2): 0%
- %Inh (NEK3): 25%
- %Inh (NEK4): 0%
- %Inh (NEK5): 0%
- %Inh (NEK6): 2%
- %Inh (NEK7): 0%
- %Inh (NEK9): 0%
- %Inh (NIK): 32%
- %Inh (NIM1): 0%
- %Inh (NLK): 0%
- %Inh (OSR1): 0%
- %Inh (PAK1): 7%
- %Inh (PAK2): 0%
- %Inh (PAK3): 0%

SMILES: Cc1cccc(Cn2ccn3c(=O)cc(N4CCOCC4)nc23)c1 [GSK2297542]
- %Inh (MYO3B): 0%
- %Inh (NDR1): 33%
- %Inh (NDR2): 0%
- %Inh (NEK10): 14%
- %Inh (NEK11): 6%
- %Inh (NEK1): 12%
- %Inh (NEK2): 15%
- %Inh (NEK3): 15%
- %Inh (NEK4): 16%
- %Inh (NEK5): 19%
- %Inh (NEK6): 2%
- %Inh (NEK7): 0%
- %Inh (NEK9): 15%
- %Inh (NIK): 0%
- %Inh (NIM1): 8%
- %Inh (NLK): 15%
- %Inh (OSR1): 19%
- %Inh (PAK1): 18%
- %Inh (PAK2): 25%
- %Inh (PAK3): 3%

SMILES: Cc1nnc(-c2ccc3occ(-c4ccc(C(C)O)cc4)c3c2)o1 (stereo not drawn)
- %Inh (MYO3B): 0%
- %Inh (NDR1): 18%
- %Inh (NDR2): 55%
- %Inh (NEK10): 30%
- %Inh (NEK11): 0%
- %Inh (NEK1): 0%
- %Inh (NEK2): 0%
- %Inh (NEK3): 3%
- %Inh (NEK4): 0%
- %Inh (NEK5): 0%
- %Inh (NEK6): 4%
- %Inh (NEK7): 0%
- %Inh (NEK9): 0%
- %Inh (NIK): 0%
- %Inh (NIM1): 0%
- %Inh (NLK): 2%
- %Inh (OSR1): 25%
- %Inh (PAK1): 14%
- %Inh (PAK2): 16%
- %Inh (PAK3): 23%

SMILES: NCCNS(=O)(=O)c1ccc(-c2ccnc3[nH]ccc23)cc1 [GSK977617]
- %Inh (MYO3B): 0%
- %Inh (NDR1; 1 µM): 70% and 58%
- %Inh (NDR2; 1 µM): 77% and 60%
- %Inh (NEK10; 1 µM): 69% and 53%
- %Inh (NEK11; 1 µM): 24% and 0%
- %Inh (NEK1; 1 µM): 62% and 44%
- %Inh (NEK2): 0%
- %Inh (NEK3; 1 µM): 14% and 0%
- %Inh (NEK4): 0%
- %Inh (NEK5; 1 µM): 44% and 25%
- %Inh (NEK6; 1 µM): 4% and 0%
- %Inh (NEK7): 0%
- %Inh (NEK9; 1 µM): 22% and 16%
- %Inh (NIK; 1 µM): 19% and 7%
- %Inh (NIM1; 1 µM): 0% and 26%
- %Inh (NLK): 0%
- %Inh (OSR1; 1 µM): 63% and 52%
- %Inh (PAK1; 1 µM): 66% and 43%
- %Inh (PAK2; 1 µM): 65% and 41%
- %Inh (PAK3; 1 µM): 90.6% and 78%

SMILES: COc1ccc(S(=O)(=O)NC2CCN(c3cc(C)nc(Nc4cccc(C#N)c4)n3)CC2)cc1.O=C(O)C(F)(F)F [GSK1653539]
- %Inh (MYO3B): 0%
- %Inh (NDR1): 35%
- %Inh (NDR2): 0%
- %Inh (NEK10): 23%
- %Inh (NEK11): 0%
- %Inh (NEK1): 0%
- %Inh (NEK2): 3%
- %Inh (NEK3): 0%
- %Inh (NEK4): 0%
- %Inh (NEK5): 2%
- %Inh (NEK6): 0%
- %Inh (NEK7): 0%
- %Inh (NEK9): 0%
- %Inh (NIK): 5%
- %Inh (NIM1): 0%
- %Inh (NLK): 50%
- %Inh (OSR1): 0%
- %Inh (PAK1): 3%
- %Inh (PAK2): 0%
- %Inh (PAK3): 0%

SMILES: CCCCCc1nc2c(N)ncnc2n1CCCCC [SKF-97255]
- %Inh (MYO3B): 10%
- %Inh (NDR1): 31%
- %Inh (NDR2): 7%
- %Inh (NEK10): 16%
- %Inh (NEK11): 0%
- %Inh (NEK1): 18%
- %Inh (NEK2): 0%
- %Inh (NEK3): 28%
- %Inh (NEK4): 0%
- %Inh (NEK5): 0%
- %Inh (NEK6): 2%
- %Inh (NEK7): 0%
- %Inh (NEK9): 0%
- %Inh (NIK): 0%
- %Inh (NIM1): 27%
- %Inh (NLK): 0%
- %Inh (OSR1): 0%
- %Inh (PAK1): 12%
- %Inh (PAK2): 67%
- %Inh (PAK3): 4%

SMILES: NS(=O)(=O)c1cccc(-c2ccc3ncc(N4CCOCC4)nc3c2)c1 [GSK1535721]
- %Inh (MYO3B): 0%
- %Inh (NDR1): 21%
- %Inh (NDR2): 0%
- %Inh (NEK10): 0%
- %Inh (NEK11): 0%
- %Inh (NEK1): 0%
- %Inh (NEK2): 12%
- %Inh (NEK3): 0%
- %Inh (NEK4): 0%
- %Inh (NEK5): 8%
- %Inh (NEK6): 0%
- %Inh (NEK7): 0%
- %Inh (NEK9): 0%
- %Inh (NIK): 0%
- %Inh (NIM1): 0%
- %Inh (NLK): 8%
- %Inh (OSR1): 0%
- %Inh (PAK1): 17%
- %Inh (PAK2): 0%
- %Inh (PAK3): 0%
